# Source: PubChem BioAssay
# NS1 inh: influenza NS1 inhibition; AID 2326; 0.4% of 270,000 active; Potency, µM (top dose mostly 46.1 µM); calls by dose curve; note: actives are rising curves; nearly all actives have a fitted effect of over 50% in size
#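 In this qHTS, NS1 from influenza A is expressed in budding yeast, where it slows growth. Cells are switched from glucose to 2% galactose medium (pH 6.0, -URA), treated with compound, and growth recovery is read at OD600.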
# Pf growth 96h: inhibits malaria parasite growth, 96 h; P. falciparum luciferase reporter growth, 96 h; Potency, µM (top dose mostly 28.7 µM), actives largely listed as inhibitors; 6.9% of 320,000 active
#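 Infected RBCs, 2% Hct / 0.05% parasitemia final; luciferase-reporter P. falciparum; cpd 96 h, 37 C, 5% CO2; luciferase detection reagent; luminescence.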
# Pf growth 48h: P. falciparum growth inhibition at 48 hours (one generation). P. falciparum luciferase growth in erythrocytes, 48 h. Potency, µM (series often up to 28.7 µM), usual class: inhibitors. 5.9% of 310,000 active. AID 504832
#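 Luciferase-expressing parasites in RBCs, 2% Hct / 0.1% parasitemia final; RPMI 1640 + 0.5% Albumax; 37 C, 5% CO2, one generation; luminescence read-out, lower signal = inhibition.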
# CHX counter: affects cycloheximide protein synthesis inhibition readout, counter-screen; cell reporter, cycloheximide protein synthesis inhibition counterscreen; max response, %; 12% of 300,000 active; in the data active = max response mostly above about 13%, no sharp cut-off; inactive = mostly below about 14%; note: read at 38.3 µM for the half of the compounds with a filed dose
# Shiga inhibitor: inhibitors of Shiga toxin in Vero cells; Vero cells, Shiga toxin protein synthesis inhibition reporter; inhibition, % at 38.7 µM; 9.2% of 290,000 active; in the data active = inhibition mostly above about 28%, no sharp cut-off; inactive = mostly below about 43%
# SARS PLpro yeast: inhibitors of SARS-CoV papain-like protease in yeast; S. cerevisiae expressing SARS-CoV PLpro, growth rescue; Potency, µM (series often up to 32.9 µM), most hits filed as activators; 0.19% of 330,000 active; calls by dose curve; note: nearly all actives have a fitted effect of over 55% in size
# Hits are given with their value; i = inactive; ? = inconclusive; nt = no result given; + = active, no number; ! = not active in a repeat; [ ] = another dose, or the depositor's remark. A selection: hits, their analogues and other compounds. The true share with any hit is near 21%. Unless noted, calls come from the whole dose curve; as a rule, active = well fitted inhibition curve with a large enough effect; inconclusive = small, poorly fitted or top-dose-only effect, or another doubt; inactive = no such curve, though single readings can be large or run the other way.
SMILES,NS1 inh,Pf growth 96h,Pf growth 48h,CHX counter,Shiga inhibitor,SARS PLpro yeast
Cc1cc(C)c(C)c(S(=O)(=O)NCc2ccc(C(=O)N3CCOCC3)cc2)c1C,i,i,8.3µM,i,i,i
CCOc1cc(C(=O)Nc2ccc3c(c2)OCO3)ccc1OC(F)F,i,9.28µM,i,23.0,i,i
O=c1cc(CN2CCN(c3ccccc3)CC2)c2cc(O)c(-c3ccccc3)cc2o1,i,3.29µM,2.62µM,i,i,i
NS(=O)(=O)c1ccc(N2N=C(c3ccccc3)CC2c2ccc(F)cc2)cc1 (stereo unspecified),i,?,11.7µM,i,i,i
CCOC(=O)C1(Cc2ccccc2C)CCCN(C(=O)CN2CCCCC2=O)C1 (stereo unspecified),i,i,?,i,i,i
Cc1ccc(OCC(=O)Nc2ccc3c(c2)C(=O)NC3=O)cc1,i,?,i,i,i,i
Cc1ccc(/C=N/NC(=O)c2nnn(-c3nonc3N)c2C)o1,i,?,i,i,i,i
COc1ccccc1-n1cnc2cc(C(=O)N3CCOCC3)ccc21,i,9.3µM,i,25,41,i
CC[C@H](C)[C@@H](C(=O)NCCCCCCCCCCC(=O)N1CCN(C(=O)OC(C)(C)C)CC1)n1cc(CCCCN=C(NC(=O)OC(C)(C)C)NC(=O)OC(C)(C)C)nn1,nt,1.9µM,1.2µM,nt,nt,i
Cc1ccc(S(=O)(=O)N2CCN(C(=O)c3ccc4nc[nH]c4c3)CC2)cc1,nt,i,?,nt,nt,i
O=C(NCCSc1ccc(Cl)cc1)c1ccc(CN2CCOCC2)cc1,i,i,i,i,i,i
COc1cc(C(=O)NCCSc2ccccc2)cc(OC)c1OC,i,10.4µM,i,i,i,i
Cc1nnsc1C(=O)N1CCCC(N2CCN(c3ccc(F)cc3)CC2)C1 (stereo unspecified),i,i,i,i,i,0.708µM
Fc1ccc(-c2cn(-c3ccccc3)c3[n+]2CCS3)cc1,i,0.415µM,0.928µM,i,i,i
Nn1c(SCC(=O)Nc2ccc3c(c2)OCO3)nnc1-c1ccccc1,i,i,nt,21.5,i,i
COc1cc(C(=O)NCC2CCCO2)ccc1OCc1ccccc1Cl (stereo unspecified),i,i,?,16,i,i
O=C(Cn1nc(C(=O)O)c2ccccc2c1=O)Nc1cc(C(F)(F)F)ccc1-n1cncn1,nt,i,i,nt,nt,i
O=C(Nc1ccccc1Cl)c1ccc2ccccc2c1,i,?,i,i,i,i
CC(=O)c1ccc(-c2cc(C3C4C=CCC(C)C4C(=O)N3Cc3ccccc3)ccc2F)cc1 (stereo unspecified),nt,nt,nt,i,i,nt
O=Cc1c(Cl)nc2ccccn12,i,i,i,i,i,i
O=C(CNC1=NCCC1)c1ccc(Cl)cc1,i,12µM,?,i,i,i
Nc1ccccc1C(=O)NNC(=O)C(=O)/C=C(\O)c1ccccc1,i,i,i,33,53,i
COc1ccc(Nc2ncccc2C(=O)O)cc1,i,nt,i,47,112,i
CCC(C)c1ccc(NC(=O)Nc2cnccn2)cc1 (stereo unspecified),i,i,?,74.4,86.9,i
S=C(Nc1ccc(Cc2ccncc2)cc1)Nc1cccc(Cl)c1,i,13.1µM,i,i,i,i
SMILES,NS1 inh,Pf growth 96h,Pf growth 48h,CHX counter,Shiga inhibitor,SARS PLpro yeast
COC(=O)c1c(NC(=O)c2ccc([N+](=O)[O-])o2)sc2c1CCN(C(C)C)C2,i,?,15µM,23,i,i
COc1ccc(-c2cnnc(N/N=C/c3c(C)nn(-c4ccccc4)c3Cl)n2)cc1,?,?,i,i,i,i
O=C(Cc1cccs1)N1CCN(S(=O)(=O)c2ccccc2)CC1,i,13.1µM,i,i,i,i
O=[N+]([O-])c1ccc(O)c(/C=N/NC2=NS(=O)(=O)c3ccccc32)c1,nt,i[5.75 µM],2.6µM,i,i,?
O=C(Nc1cccc(-c2cnc3ccccc3n2)c1)c1cccc(NC(=O)c2ccco2)c1,i,nt,nt,43.4,46.5,i
Cc1ccccc1CSCC(=O)NC(=O)NCc1ccco1,i,6.57µM,i,16.0,i,i
O=C1CSC(=S)N1/N=C/C=C/c1ccccc1,i,i,i,i,i,i
C=CCc1cccc2cc(-c3nc4ccc(C)cc4[nH]3)c(=O)oc12,nt,nt,nt,36,91,nt
COCCCN=C1NN=C(c2cc(C)n(-c3ccccc3)c2C)CS1,i,8.3µM,10µM,34,62,?
Cc1ccccc1C(=O)O/N=C(\N)c1ccncc1,i,?,i,61,53,i
CCc1cc2c(=O)n(-c3ccc(Br)cc3)cnc2s1,i,nt,i,16.3,i,i
CN(C(=O)c1ccc2c(=O)n3c(nc2c1)CCCCC3)c1cccc(Cl)c1,i,?,i,18,i,i
CN=C(C)c1c(O)c2ccccc2oc1=O,i,i,nt,18,i,i
Cn1cc(C(=O)N/N=C/c2ccc3c(c2)OCO3)c2ccccc21,i,i,i,39.8,57.9,i
O=C(/C=C/c1ccccc1)Nc1cccc(S(=O)(=O)Nc2ccccc2F)c1,i,i,i,i,39.2,i
COc1ccc(CNC(=S)NCc2ccc(Cl)cc2)cc1OC,i,i,i,i,i,i
CC1CCN(Cc2nnnn2CCCC(=O)N(C)C2CCOC2)CC1 (stereo unspecified),i,i,i,i,i,i
Cc1c(C)n(CC(O)CN2CCCCCC2)c2ccccc12 (stereo unspecified),i,i,?,i,i,i
CCOc1ccccc1NC(=O)COC(=O)c1c[nH]c2ccccc12,nt,i,?,nt,nt,i
Cc1cccc2c1cnn2C(=O)CCC(=O)NCc1ccc(F)cc1,i,15µM,i,i,i,?
O=C(Nc1cccc(C(F)(F)F)c1)C1CCN(S(=O)(=O)c2cccnc2)CC1,i,?,i,i,i,i
Cc1cc(/C=N/NC(N)=S)c(C)n1-c1cccc(Cl)c1,nt,i[5.75 µM],i,i,i,i
C[C@H]1COC(=O)O1,nt,nt,nt,i,i,nt
S=C(c1ccc(-c2ccccc2Cl)o1)N1CCCCC1,i,i,i,47.7,61.7,i
Cc1cc(NC(=O)c2cc(CC(C)C)on2)no1,i,i,i,42.9,81.4,i
SMILES,NS1 inh,Pf growth 96h,Pf growth 48h,CHX counter,Shiga inhibitor,SARS PLpro yeast
COc1ccc(/C=C2\SC(=S)N(CCC(=O)Nc3ccc(C(=O)O)cc3)C2=O)cc1,i,i,i,i,nt,i
CCOC(=O)N1CCN(c2c(NCC3CCN(Cc4cccc(C)c4)CC3)c(=O)c2=O)CC1,i,6.57µM,i,i,i,i
CCc1ccc(CNCCSc2nnnn2C)cc1,i,i,nt,i,i,i
CCCn1nnc(NC(=O)c2ccc(Br)o2)n1,i,nt,i,i,i,i
O=C(CSc1nnc(Cn2nnc(-c3ccccc3)n2)n1-c1ccccc1)Nc1ccccc1,i,?,?,i,i,i
CN(Cc1ccc(F)cc1)C(=O)CNC(=O)c1ccc2c(c1)OCO2,nt,?,i,nt,nt,i
O=C(Nc1cccc2cccnc12)c1ccc(Cl)cc1Cl,i,i,i,i,i,i
CCOc1ccc(NC(=NCc2ccc3c(c2)OCO3)SC2CC(=O)N(c3ccc(OCC)cc3)C2=O)cc1 (stereo unspecified),i,3.7µM,?,63,+,?
CCC(=O)Nc1ccccc1C(=O)OCC(=O)c1cccc2ccccc12,i,i,i,i,i,i
CC(=O)N(NC(=O)c1ccc(C)cc1)C1CC(=O)N(c2ccccc2Cl)C1=O (stereo unspecified),i,i,i,i,i,i
CC(C)(O)[C@H]1Cc2cc3ccc(=O)oc3cc2O1,i,i,i,39.4,81.8,i
COc1cc(NC(=O)Cc2ccccc2)ccc1NC(=O)c1ccccc1,i,10.4µM,i,i,i,i
CC(C)CN(C(=O)c1ccc(S(=O)(=O)N2CCCC2)cc1)C1CCS(=O)(=O)C1 (stereo unspecified),nt,i,i,nt,nt,i
